Laboratory results from PubChem BioAssay (Tox21).
Records with an inconclusive call do not appear. The source made the active and inactive calls. Calls come from the whole dose curve.

Biological target: Peroxisome proliferator-activated receptor delta (Homo sapiens) (UniProt Q03181)
Assay: qHTS assay to identify small molecule agonists of the peroxisome proliferator-activated receptor delta (PPARd) signaling pathway (AID 743212)
Conditions: HEK293H PPARd-UAS-bla, beta-lactamase FRET ratio, 17 h; series mostly up to 62.6 µM; activation: at the top concentration
Text: U.S. Tox21 Program National Center for Advancing Translational Sciences [NCATS] NIH Chemical Genomics Center [NCGC] U.S. Environmental Protection Agency [EPA] National Institutes of Environmental Health Sciences [NIEHS] National Toxicology Program [NTP] U.S. Food and Drug Administration [FDA] Tox21 Assay Overview: The peroxisome proliferator-activated receptors (PPARs) are lipid-activated transcription factors of the nuclear receptor superfamily with three distinct subtypes namely PPAR alpha, PPAR delta (PPARd) and PPAR gamma. All these subtypes heterodimerizes with Retinoid X receptor (RXR) and have different physiological functions. […] To identify the compounds that activate PPAR-delta signaling, GeneBLAzer PPAR delta UAS-bla HEK293H cell line (Invitrogen, Carlsbad, CA, USA) containing a beta-lactamase reporter gene under the control of an Upstream Activator Sequence (UAS) was used to screen the Tox21 compound library.
Tox21 Assay Protocol Summary: PPARd-bla cells were dispensed at 3000 cells/6uL/well in 1536-well black wall/clear bottom plates using a Multidrop Combi (Thermo Fisher Scientific, Waltham, MA) dispenser. After the assay plates were incubated at 37 C and 5% CO2 for 5 h, 23 nL of compounds dissolved in DMSO, positive controls or DMSO only was transferred to the assay plate by a Pintool station (Kalypsys, San Diego, CA). The assay plates were incubated at 37C for 17 h. After 1 uL of LiveBLAzerTM B/G FRET substrate was added using a Bioraptr Flying Reagent Dispenser (FRD) workstation (Beckman Coulter, Indianapolis, IN, USA), the plates were incubated at room temperature for 2 h, and fluorescence intensity was measured by an Envision plate reader (PerkinElmer, Shelton, CT).
% is set by controls: 0 for no effect and ±100 for the full control effect.

Sequence of Peroxisome proliferator-activated receptor delta (Homo sapiens) (Q03181 whole entry, looked up): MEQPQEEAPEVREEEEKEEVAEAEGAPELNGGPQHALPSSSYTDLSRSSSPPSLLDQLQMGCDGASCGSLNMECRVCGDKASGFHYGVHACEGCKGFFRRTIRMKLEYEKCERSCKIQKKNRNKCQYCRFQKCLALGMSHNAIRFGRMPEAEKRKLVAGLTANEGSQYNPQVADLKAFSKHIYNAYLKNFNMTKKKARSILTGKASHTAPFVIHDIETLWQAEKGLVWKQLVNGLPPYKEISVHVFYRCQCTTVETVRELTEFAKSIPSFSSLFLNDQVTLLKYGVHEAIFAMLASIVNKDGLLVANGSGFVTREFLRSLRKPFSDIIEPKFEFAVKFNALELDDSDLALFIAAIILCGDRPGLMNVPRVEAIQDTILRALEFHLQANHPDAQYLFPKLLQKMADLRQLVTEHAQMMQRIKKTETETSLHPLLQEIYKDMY

SMILES	activation
Cc1ccc(O)c([C@H](CCN(C(C)C)C(C)C)c2ccccc2)c1	-7.26% (inactive)
Cc1cc(NC(=O)C(=O)O)cc(C)c1Oc1ccc(O)c2c1CCC2	-4.37% (inactive)
CN(C)CC[C@@H](c1ccc(Br)cc1)c1ccccn1	1.23% (inactive)
CN(C)CCCNCCCN	-2.09% (inactive)
COC(=O)CSc1cc(N=c2sc(=O)n3n2CCCC3)c(F)cc1Cl	-0.0913% (inactive)
Cl/C(=C\n1cncn1)c1ccc(Cl)cc1Cl	4.66% (inactive)
O=C(O)[C@@H]1[C@H]2C[C@H]3c4[nH]c5ccccc5c4CCN3C[C@@H]2CC[C@@H]1O	1.55% (inactive)
Cc1cc(C)c(S(=O)(=O)O)cc1N=Nc1cc(S(=O)(=O)O)c2ccccc2c1O	1.75% (inactive)
CC(=O)c1c(C)c([N+](=O)[O-])c(C(C)(C)C)c([N+](=O)[O-])c1C	6.87% (inactive)
Oc1ccc(Cc2ccccc2)cc1	1.34% (inactive)
N#Cc1c(F)cccc1F	-1.35% (inactive)
Cn1c(NCCN(CCO)CCCc2ccc([N+](=O)[O-])cc2)cc(=O)n(C)c1=O	-2.22% (inactive)
CC1CCc2cc(F)cc3c(=O)c(C(=O)O)cn1c23 (stereo not given)	-4.32% (inactive)
N#CCc1cccc(C(F)(F)F)c1	0.402% (inactive)
O=C(Cl)c1ccc([N+](=O)[O-])cc1	4.16% (inactive)
CCOc1ccc2[nH]cc(C(=O)NCc3ccccc3)c(=O)c2n1	0.843% (inactive)
O=C(Cl)c1c(Cl)cccc1Cl	-0.495% [at 81.1 µM] (inactive)
Nc1ccc(C(=O)Nc2ccccc2N)cc1	-1.55% (inactive)
C=C(C)C(=O)OCCOc1ccccc1	-1.04% (inactive)
CCCCCC/C=C/C=O	-0.108% (inactive)

SMILES	activation
c1ccc(-c2nc[nH]c2-c2ccccc2)cc1	-3.1% (inactive)
Cn1c(N)nc2nc[nH]c2c1=O	0.92% (inactive)
CC(=O)SCc1ccco1	0.157% (inactive)
O=C(NN1CCCC1)NS(=O)(=O)c1ccc(Cl)cc1	0.071% (inactive)
CC(Cc1cccc(C(F)(F)F)c1)NCCOC(=O)c1ccccc1 (stereo not given)	8.79% (inactive)
CC(C)CCCCCCOC(=O)c1ccc(C(=O)OCCCCCCC(C)C)c(C(=O)OCCCCCCC(C)C)c1	3.84% (inactive)
CCc1nn(C2CCCCC2)c2cc(C3(C#N)CCC(C(=O)O)CC3)ccc12 (stereo not given)	-9.73% (inactive)
Cc1c(Cn2ccnc2)c2ccccc2n1CCC(=O)O	0.418% (inactive)
Cc1ccc(C(C)c2ccc(C)c(C)c2)cc1C	1.88% (inactive)
CCN(CC)CCc1nc(-c2ccccc2)no1	-2.58% (inactive)
CCN(CC)CCOC(=O)C1(c2ccccc2)CCCC1	-0.772% (inactive)
CCOc1nc2cccc(C(=O)O)c2n1Cc1ccc(-c2ccccc2-c2nn[nH]n2)cc1	9.03% (inactive)
O=C(O)C(c1ccc(Cl)cc1)c1ccc(Cl)cc1	10.2% (inactive)
CCCCCOC(=O)c1ccc(O)cc1	5.33% [at 81.1 µM] (inactive)
CC(C)(C)c1ccc(OCC2CO2)cc1 (stereo not given)	0.992% [at 81.1 µM] (inactive)
O=C(O)Cc1sc(-c2ccccc2)nc1-c1ccc(Cl)cc1	-6.22% (inactive)
Cc1ccc(C(N)=O)cc1N	-2.11% (inactive)
COc1ccc([C@@H]2Sc3ccccc3N(CCN(C)C)C(=O)[C@@H]2OC(C)=O)cc1	2.09% (inactive)
c1ccc(OCc2ccc(CCCN3CCOCC3)cc2)cc1	2.2% (inactive)
CCC(=O)OC(C)(C)C1CC=C(C)CC1 (stereo not given)	-0.19% (inactive)
